# Values joined by “and” are separate entries in the source; they are usually repeats but may differ in a detail not shown here. Identical values can stand only once. Results filed as inconclusive are left out. Where a call stands in place of a potency, no number is given. Where a structure was tested more than once in an assay, its records may differ in their call. A number with no mark means an inactive call. Active and inactive are the calls of the source. Calls follow the shape of the dose curve; as a rule, active = well fitted curve in the direction sought with a large enough effect; inconclusive = small, poorly fitted or top-dose-only effect, or another doubt; inactive = no such curve, though single readings can be large; an effect the other way counts as inactive or inconclusive.
# Assays:
# HEK293 = assay: Cytotoxic Profiling of Annotated Libraries Using Quantitative High-Throughput Screening (AID 1296008); settings: Five cell lines viability, CellTiter-Glo ATP luminescence, 48-72 h; max response: stronger effect = lower value; also: nearly all actives have a fitted effect of over 60% in size
# Procedure, shortened: (§1)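 Compounds were pin-transferred onto cells and incubated 48 or 72 hr at 37 degree Celsius, 95% humidity. CellTiter-Glo was added, plates sat 10 min at room temperature, then ATP-coupled luminescence was imaged as the viability read-out.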
# HaCat [1] = assay: as above; settings: Five cell lines viability, CellTiter-Glo ATP luminescence, 48-72 h; max response: stronger effect = lower value
# Procedure, shortened: as §1
# KB-3-1 = assay: as above; settings: Five cell lines viability, CellTiter-Glo ATP luminescence, 48-72 h; max response: stronger effect = lower value
# Procedure, shortened: as §1
# NIH3T3 = assay: as above; settings: Five cell lines viability, CellTiter-Glo ATP luminescence, 48-72 h; max response: stronger effect = lower value
# Procedure, shortened: as §1
# HACAT [2] = assay: qHTS assay to identify novel small-molecules to repurpose for Merkel cell carcinoma treatment (AID 1296009); settings: MCC and control cell lines, CellTiter-Glo viability, 72 h; at 44.8 µM (top of the series) unless noted; also: nearly all actives have a fitted effect of over 60% in size
# Procedure, shortened: (§2)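 qHTS format: cells treated with library compounds in DMSO across 8 (NPC) or 11 (MIPE) concentrations. Readout after 72 hr at 37 degree celsius was CellTiter-Glo luminescence.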
# HEK293T [3] = assay: as above; settings: MCC and control cell lines, CellTiter-Glo viability, 72 h; at 44.8 µM (top of the series) unless noted
# Procedure, shortened: as §2
# MCC-13 = assay: as above; settings: MCC and control cell lines, CellTiter-Glo viability, 72 h; series mostly up to 46 µM
# Procedure, shortened: as §2
# MCC-26 = assay: as above; settings: MCC and control cell lines, CellTiter-Glo viability, 72 h; series mostly up to 46 µM
# Procedure, shortened: as §2
# MKL-1 = assay: as above; settings: MCC and control cell lines, CellTiter-Glo viability, 72 h; series mostly up to 46 µM
# Procedure, shortened: as §2
# MKL-2 = assay: as above; settings: MCC and control cell lines, CellTiter-Glo viability, 72 h; series mostly up to 46 µM
# Procedure, shortened: as §2
# UISO = assay: as above; settings: MCC and control cell lines, CellTiter-Glo viability, 72 h; series mostly up to 46 µM
# Procedure, shortened: as §2
# C33A = assay: Primary qHTS to identify gynecologic anti-cancer compounds using libraries of approved drugs and bioactive compounds (AID 1345084); settings: Gynecologic cancer cell panel viability, ATPlite luminescence, 48 h; series mostly up to 57.5 µM; also: nearly all actives have a fitted effect of over 55% in size
# Procedure, shortened: (§3)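 Cytotoxicity screen measuring ATP content by luciferase luminescence. Each compound is applied at five concentrations for 48 h at 37 C with 5% CO2.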
# CAOV3 = assay: as above; settings: Gynecologic cancer cell panel viability, ATPlite luminescence, 48 h; series mostly up to 57.5 µM
# Procedure, shortened: as §3
# CASKI = assay: as above; settings: Gynecologic cancer cell panel viability, ATPlite luminescence, 48 h; series mostly up to 57.5 µM
# Procedure, shortened: as §3
# Es-2 = assay: as above; settings: Gynecologic cancer cell panel viability, ATPlite luminescence, 48 h; series mostly up to 57.5 µM
# Procedure, shortened: as §3
# HeLa = assay: as above; settings: Gynecologic cancer cell panel viability, ATPlite luminescence, 48 h; series mostly up to 57.5 µM
# Procedure, shortened: as §3
# Hek293T [4] = assay: as above; settings: Gynecologic cancer cell panel viability, ATPlite luminescence, 48 h, control line for the selectivity index; series mostly up to 57.5 µM
# Procedure, shortened: as §3
# WaGa = assay: qHTS assay to identify novel small-molecules to repurpose for Merkel cell carcinoma treatment (AID 1296009); settings: MCC and control cell lines, CellTiter-Glo viability, 72 h; series mostly up to 46 µM; also: nearly all actives have a fitted effect of over 60% in size
# Procedure, shortened: as §2
# CRL-7250 = normal cell line; assay: Cytotoxic Profiling of Annotated Libraries Using Quantitative High-Throughput Screening (AID 1296008); settings: Five cell lines viability, CellTiter-Glo ATP luminescence, 48-72 h; max response: stronger effect = lower value; also: nearly all actives have a fitted effect of over 60% in size
# Procedure, shortened: as §1
# Potency is read from the fitted curve at half-maximal effect.
smiles,measurement,setting,value
Cc1nnc(SCC2=C(C(=O)O)N3C(=O)[C@@H](NC(=O)Cn4cnnn4)[C@H]3SC2)s1,outcome,HEK293,inactive
same,outcome,HaCat [1],inactive
same,max response,KB-3-1,4.46%
same,max response,NIH3T3,-2.45%
same,outcome,HACAT [2],inactive
same,outcome,HEK293T [3],inactive
same,Potency,MCC-13,inactive
same,Potency,MCC-26,inactive
same,Potency,MKL-1,inactive
same,Potency,MKL-2,13.3 µM (active)
same,Potency,UISO,inactive
same,Potency,C33A,inactive
same,Potency,CAOV3,inactive
same,Potency,CASKI,inactive
same,Potency,Es-2,inactive
same,Potency,HeLa,inactive
same,Potency,Hek293T [4],inactive
CN/C(=C\[N+](=O)[O-])NCCSCc1ccc(CN(C)C)o1,max response,HEK293,0.484%
same,outcome,HaCat [1],inactive
same,max response,KB-3-1,15%
same,max response,NIH3T3,-4.45%
same,outcome,HACAT [2],inactive
same,Potency,MCC-13,inactive
same,Potency,MCC-26,inactive
same,Potency,MKL-2,inactive
same,Potency,UISO,inactive
same,Potency,WaGa,inactive
same,Potency,C33A,inactive
same,Potency,CAOV3,inactive
same,Potency,CASKI,inactive
same,Potency,Es-2,inactive
same,Potency,HeLa,inactive
same,Potency,Hek293T [4],inactive
c1cc(CN2CCCCC2)cc(OCCCNc2nc3ccccc3s2)c1,max response,CRL-7250,-17.3%
same,outcome,HaCat [1],inactive
same,max response,KB-3-1,-9.4%
same,outcome,HACAT [2],inactive
same,Potency,MCC-26,inactive
same,Potency,MKL-1,inactive
same,Potency,C33A,inactive
same,Potency,CAOV3,inactive
same,Potency,CASKI,inactive
same,Potency,Es-2,inactive
same,Potency,HeLa,inactive
CCCCCCCC/C=C\CCCCCCCC(=O)NCc1ccc(O)c(OC)c1,max response,CRL-7250,-0.832%
same,outcome,HaCat [1],inactive
same,max response,KB-3-1,-3.68%
same,max response,NIH3T3,-24.7%
same,outcome,HACAT [2],inactive
same,Potency,MCC-13,inactive
same,Potency,MCC-26,inactive
same,Potency,C33A,7.94 µM (active)
same,Potency,CAOV3,inactive
same,Potency,CASKI,inactive
same,Potency,Es-2,inactive
same,Potency,HeLa,inactive
same,Potency,Hek293T [4],inactive
Cc1nc2sccn2c(=O)c1CCN1CCC(=C(c2ccc(F)cc2)c2ccc(F)cc2)CC1,outcome,CRL-7250,inactive
same,max response,HaCat [1],-3.76%
same,max response,NIH3T3,-6.97%
same,Potency,MCC-13,inactive
same,Potency,MCC-26,inactive
same,Potency,MKL-1,inactive
same,Potency,UISO,inactive
same,Potency,C33A,inactive
same,Potency,CAOV3,inactive
same,Potency,CASKI,inactive
same,Potency,Es-2,inactive
same,Potency,HeLa,inactive
same,Potency,Hek293T [4],inactive
COC(=O)[C@H]1[C@H]2C[C@@H]3c4[nH]c5cc(OC)ccc5c4CCN3C[C@H]2C[C@@H](OC(=O)c2cc(OC)c(OC)c(OC)c2)[C@@H]1OC,max response,CRL-7250,0.615% and 0.375%
same,max response,HaCat [1],-6.17% and -7.84%
same,max response,NIH3T3,-3.91% and -6.42%
same,Potency,MCC-13,inactive
same,Potency,C33A,inactive
same,Potency,CAOV3,inactive
same,Potency,CASKI,inactive
same,Potency,Es-2,inactive
same,Potency,HeLa,inactive
same,Potency,Hek293T [4],inactive
CC(N=C(NC#N)Nc1ccncc1)C(C)(C)C (stereo not given),outcome,CRL-7250,inactive
same,outcome,HaCat [1],inactive
same,max response,KB-3-1,-0.411%
same,max response,NIH3T3,0.852%
same,outcome,HACAT [2],inactive
same,Potency,MCC-13,inactive
same,Potency,MCC-26,inactive
same,Potency,MKL-2,inactive
same,Potency,UISO,inactive
same,Potency,WaGa,inactive
same,Potency,C33A,inactive
same,Potency,CAOV3,inactive
same,Potency,CASKI,inactive
same,Potency,Es-2,inactive
same,Potency,HeLa,inactive
same,Potency,Hek293T [4],inactive
CCCCNc1c(C(=O)OCC)c(C)nc2c1cnn2CC,max response,CRL-7250,-21.3%
same,max response,HaCat [1],-1.24%
same,max response,KB-3-1,1.34%
same,Potency,MCC-13,inactive
same,Potency,MCC-26,inactive
same,Potency,MKL-1,inactive
same,Potency,MKL-2,inactive
same,Potency,WaGa,inactive
same,Potency,C33A,inactive
same,Potency,CAOV3,inactive
same,Potency,CASKI,inactive
same,Potency,Es-2,inactive
same,Potency,HeLa,inactive
same,Potency,Hek293T [4],inactive
O=C(CCCN1CCC(O)(c2cccc(C(F)(F)F)c2)CC1)c1ccc(F)cc1,max response,CRL-7250,-19.1%
same,max response,HaCat [1],0.0234%
same,Potency,MCC-13,inactive
same,Potency,MCC-26,inactive
same,Potency,UISO,inactive
same,Potency,WaGa,inactive
same,Potency,C33A,inactive
same,Potency,CAOV3,inactive
same,Potency,CASKI,inactive
same,Potency,Es-2,inactive
same,Potency,HeLa,inactive
same,Potency,Hek293T [4],inactive
C[C@@H](O)[C@H]1C(=O)N2C(C(=O)O)=C(SCCN=CN)C[C@H]12,max response,CRL-7250,-15.5%
same,max response,HEK293,-4.83%
same,max response,NIH3T3,-19.7%
same,Potency,MCC-13,inactive
same,Potency,MCC-26,inactive
same,Potency,MKL-2,inactive
same,Potency,UISO,inactive
same,Potency,WaGa,inactive
same,Potency,C33A,inactive
same,Potency,CAOV3,inactive
same,Potency,CASKI,inactive
same,Potency,Es-2,inactive
same,Potency,HeLa,inactive
same,Potency,Hek293T [4],inactive
CN(C)CCCN1c2ccccc2Sc2ccccc21,max response,CRL-7250,0.274%
same,outcome,HaCat [1],inactive
same,max response,KB-3-1,-0.491%
same,max response,NIH3T3,-1.44%
same,outcome,HACAT [2],inactive
same,Potency,MCC-13,inactive
same,Potency,MCC-26,inactive
same,Potency,MKL-1,inactive
same,Potency,C33A,inactive
same,Potency,CAOV3,inactive
same,Potency,CASKI,inactive
same,Potency,Es-2,inactive
same,Potency,HeLa,inactive
same,Potency,Hek293T [4],inactive
CC(=O)[C@@]1(O)CC[C@H]2[C@@H]3CCC4=CC(=O)CC[C@]4(C)[C@H]3CC[C@@]21C,outcome,CRL-7250,inactive
same,max response,HaCat [1],1.18%
same,max response,KB-3-1,-5.68%
same,max response,NIH3T3,2.18%
same,Potency,MCC-13,inactive
same,Potency,MCC-26,inactive
same,Potency,MKL-1,inactive
same,Potency,MKL-2,inactive
same,Potency,UISO,inactive
same,Potency,WaGa,inactive
same,Potency,C33A,inactive
same,Potency,CAOV3,inactive
same,Potency,CASKI,inactive
same,Potency,Es-2,inactive
same,Potency,HeLa,inactive
same,Potency,Hek293T [4],inactive
Nc1nc(N)c2nc(-c3ccccc3)c(N)nc2n1,max response,CRL-7250,-19.7%
same,max response,HaCat [1],-19.1%
same,max response,KB-3-1,-2.1%
same,Potency,MCC-26,inactive
same,Potency,WaGa,26.6 µM (active)
same,Potency,C33A,10 µM (active)
same,Potency,Es-2,15.8 µM (active)
same,Potency,HeLa,inactive
CCCC(C(=O)OCCN(CC)CC)(c1ccccc1)c1ccccc1,max response,CRL-7250,-17.9%
same,max response,HaCat [1],-7.15%
same,max response,KB-3-1,-8.71%
same,max response,NIH3T3,-27.5%
same,Potency,MCC-26,inactive
same,Potency,UISO,26.6 µM (active)
same,Potency,CASKI,inactive
N[C@@H](COP(=O)(O)O)C(=O)O,outcome,CRL-7250,inactive
same,max response,HEK293,-2.26%
same,max response,NIH3T3,-2.11%
same,Potency,MCC-13,inactive
same,Potency,MCC-26,inactive
same,Potency,MKL-1,inactive
same,Potency,MKL-2,inactive
same,Potency,UISO,inactive
same,Potency,WaGa,inactive
same,Potency,C33A,inactive
same,Potency,CAOV3,inactive
same,Potency,CASKI,inactive
same,Potency,Es-2,inactive
same,Potency,HeLa,inactive
same,Potency,Hek293T [4],inactive
COc1ccc2c(c1OC)C(=O)O[C@@H]2[C@H]1c2c(cc3c(c2OC)OCO3)CCN1C,max response,CRL-7250,4.94%
same,max response,KB-3-1,-12.5%
same,max response,NIH3T3,-0.798%
same,Potency,MCC-13,inactive
same,Potency,MCC-26,inactive
same,Potency,MKL-1,inactive
same,Potency,MKL-2,inactive
same,Potency,C33A,inactive
same,Potency,Es-2,inactive
same,Potency,HeLa,inactive
same,Potency,Hek293T [4],inactive
CCCN1C[C@H](CSC)C[C@@H]2c3cccc4[nH]cc(c34)C[C@H]21,max response,CRL-7250,-3.21% and -8.84%
same,max response,HaCat [1],4.81% and -5.73%
same,max response,KB-3-1,9.69%
same,outcome,KB-3-1,inactive
same,Potency,NIH3T3,21.1 µM (active)
same,max response,NIH3T3,-7.31%
same,Potency,MCC-13,inactive
same,Potency,MCC-26,inactive
same,Potency,MKL-1,inactive
same,Potency,MKL-2,inactive
same,Potency,UISO,inactive
same,Potency,WaGa,inactive
same,Potency,C33A,inactive
same,Potency,CAOV3,inactive
same,Potency,CASKI,inactive
same,Potency,Es-2,inactive
same,Potency,HeLa,inactive
same,Potency,Hek293T [4],inactive

# From PubChem BioAssay (NCATS)
